Assay outcomes (PubChem BioAssay)
HER2 expr 66K = inhibitors of Her2 protein expression, primary screen, SKBR-3 cells, AlphaScreen, 66K library. 0.69% of 65,000 active. HER2 level % of control, % at 10 µM. Receptor tyrosine-protein kinase erbB-2 (Homo sapiens), P04626. AID 645, 2007. SKBR-3 HER2 protein level, 18-24 h; hits give low values;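 active = HER2 level under 5% of the carrier-only control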;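 also: 100% = DMSO carrier and 0% = 500 nM PU-H71 HSP90 inhibitor; lower value means stronger loss of Her2 protein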
MMP13 inh = human MMP13 inhibitors, primary screen, biochemical, FRET peptide cleavage; AID 570, 2006; MMP-13 fTHP FRET cleavage, Mca fluorescence; inhibition, % at 4 µM; Collagenase 3 (Homo sapiens), P45452; 0.07% of 65,000 active;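 active = inhibition above the mean of compound-free control plate wells plus 3 SD, cut at about 14% in these data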;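 also: 0% = DMSO wells and 100% = wells with reference MMP-13 inhibitor after basal subtraction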
SKBR3 24h inh = SK-BR-3 proliferation inhibitors, primary screen, cell-based, human, 24 h | viability, % at 10 µM | SK-BR-3 viability, CellTiter-Glo ATP luminescence; hits give low values | 0.47% of 41,000 active;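 active = viability at or below the median of all test compounds minus 3 SD, in both replicates if run twice, cut at about 45% in these data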;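 also: 100% = median untreated cell wells and 0% = median positive control drug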
An asterisk follows results filed as active. Shown are actives, neighbours in structure and some others; about 0.94% of the full set was active somewhere.

Results for Cn1cc(C(=O)NC2CCCCC2)c(=O)c2cc(S(=O)(=O)N3CCCC3)ccc21 ?
HER2 expr 66K: -4.8*; MMP13 inh: 7; SKBR3 24h inh: 51

What do the screens show for `Cc1ccc(-c2noc(C3CCCN(C(=O)c4c(F)cccc4F)C3)n2)cc1` (stereo unspecified)?
HER2 expr 66K: 0.1*; MMP13 inh: -5; SKBR3 24h inh: 28*

How did O=C1C2=C(SCCS2)C(=O)N1c1ccccc1 do in these assays?
HER2 expr 66K: 105; MMP13 inh: 5

How did Cc1ccc(CNC(=O)CN(C)S(=O)(=O)c2cccc3cccnc23)cc1 do in these assays?
HER2 expr 66K: 66; MMP13 inh: -1

What do the screens show for `COC(=O)CSc1nc(N)c(C#N)c(C(C)C)c1C#N`?
HER2 expr 66K: 111; MMP13 inh: -2; SKBR3 24h inh: 96

Results for NC(=O)c1cc2n(n1)C(C(F)(F)F)CC(c1ccco1)N2 (stereo unspecified) ?
HER2 expr 66K: 109; MMP13 inh: 6

How did O=S1(=O)C=C(Sc2nc3cc(Cl)ccc3o2)c2ccccc21 do in these assays?
HER2 expr 66K: -18*; MMP13 inh: 4

How did N#Cc1cc2sc3nnc(-c4ccncc4)n3c2cc1C#N do in these assays?
HER2 expr 66K: 25; MMP13 inh: -4; SKBR3 24h inh: 96

What do the screens show for `Nc1cc(C(=O)O)ccc1N1CCCCCC1`?
HER2 expr 66K: 99; MMP13 inh: -6; SKBR3 24h inh: 96

How did COc1ccc2c(=O)c3c(=O)n(Cc4ccco4)c(-c4ccc(C)cc4)nc3oc2c1 do in these assays?
HER2 expr 66K: 4.8*; MMP13 inh: -2; SKBR3 24h inh: 81

How did Oc1c(CN2CCCCC2)cc(Br)c2cccnc12 do in these assays?
HER2 expr 66K: 31; MMP13 inh: 4; SKBR3 24h inh: 39*

Results for N=c1n(CCN2CCCC2)c2ccccc2n1CC(O)c1ccco1 (stereo unspecified) ?
HER2 expr 66K: 91; MMP13 inh: -6; SKBR3 24h inh: 79

Results for Cc1cccc(N(CC(=O)NCc2ccc3c(c2)OCO3)C(=O)CCC(=O)Nc2ccccn2)c1C ?
HER2 expr 66K: 129; MMP13 inh: 1; SKBR3 24h inh: 103

How did Cn1cnc2cc(OC(=O)c3ccccc3)ccc21 do in these assays?
HER2 expr 66K: 5; MMP13 inh: 4

How did Cc1ccc(S(=O)(=O)N2CCN(S(=O)(=O)c3ccc(C)cc3)C3OCCOC32)cc1 (stereo unspecified) do in these assays?
HER2 expr 66K: 89; MMP13 inh: 4

Results for CN(C)CCCN(C(=O)c1cccs1)c1nc(-c2ccccc2)cs1 ?
HER2 expr 66K: 87; MMP13 inh: -6; SKBR3 24h inh: 95

How did COc1ccccc1N1CCN(c2nc(N)c(C#N)c(CC#N)c2C#N)CC1 do in these assays?
HER2 expr 66K: 75; MMP13 inh: -1; SKBR3 24h inh: 114

Results for O=C(Nc1nccs1)C1C2/C=C\CCCCC21 (stereo unspecified) ?
HER2 expr 66K: -28*; MMP13 inh: 1; SKBR3 24h inh: 81

How did Cc1cc(C)cc(N(CC(=O)NC2CCC(C)CC2)S(=O)(=O)c2c(C)noc2C)c1 (stereo unspecified) do in these assays?
HER2 expr 66K: 83; MMP13 inh: -6

How did COc1ccc2[nH]c(=O)c(CN(CCN(C)C)C(=O)NCc3ccccc3)cc2c1 do in these assays?
HER2 expr 66K: 117; MMP13 inh: -22

What do the screens show for `Cc1ccc(C)c2[nH]c(=O)c(CN(CCCN(C)C)C(=O)NCc3ccccc3)cc12`?
HER2 expr 66K: 107; MMP13 inh: -5; SKBR3 24h inh: 44*

What do the screens show for `COC(=O)c1ccc(CSc2nc3scc(-c4cccs4)c3c(=O)[nH]2)o1`?
HER2 expr 66K: 97; MMP13 inh: 17*

What do the screens show for `Cc1sc2ncnc(SCC(=O)NC(=O)NCc3ccco3)c2c1C`?
HER2 expr 66K: 82; MMP13 inh: -7

What do the screens show for `COc1ccc(C(=S)N2CCCC2)cc1C`?
HER2 expr 66K: 98; MMP13 inh: -4

How did Cc1onc(-c2ccccc2)c1C(N)=O do in these assays?
HER2 expr 66K: 98; MMP13 inh: 1; SKBR3 24h inh: 95

How did CC(=O)Nc1ccc(S(=O)(=O)N2CCN(c3cc(C)nc4ccccc34)CC2)cc1 do in these assays?
HER2 expr 66K: 90; MMP13 inh: 6

How did Cc1c(C#N)c(N)c(C(=O)c2ccccc2)n1Cc1ccccc1 do in these assays?
HER2 expr 66K: -32*; SKBR3 24h inh: 97
